Source: PubChem
Most compounds without a hit are left out; they make up all but 3.7% or so of the library.
miR-21 reporter = qHTS Assay for Modulators of miRNAs and/orActivators of miR-21; HeLa miR-21 FLuc reporter, luciferase, 48 h; Potency, µM (top dose mostly 38.3 µM), without a hit: top-dose activity change, positive = activation, hits mostly activators; 340,000 tested, under 10 active; AID 2288, 2010;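 also: % of control where 0% means no effect; miR-21 action dims this reporter so a rising signal means less miR-21 action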
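Using DMEM plus 10% FBS, HeLa miR-21-FLuc cells are incubated with test compounds (final up to about 40uM) for 48 hours; firefly luciferase signal is then imaged following reagent-mediated lysis.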
Nrf2 block = Nrf2 qHTS screen for inhibitors. actives 2.1% (n = 360,000). AID 504444, 2011. A549 ARE-Fluc reporter, luciferase luminescence, 18-24 h. Potency, µM (series often up to 46 µM), for the others: top-dose activity change, negative = inhibition, usual class: inhibitors; also: potency is read from the fitted curve at half-maximal effect; % is scaled to controls: 0 for no effect and ±100 for the full control effect; nearly all actives have a fitted effect of over 60% in size
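Nrf2 activity is the BugLite luminescence, read 15 min after reagent at room temperature, following CellTiter-Fluor cytotoxicity readout (30 min, 37C). Compound titrations were applied for 18-24 h to 5000 A549 ARE_Fluc cells/well in 5% FBS OPTI-MEM.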
A549 viability = Nrf2 qHTS screen for inhibitors: counterscreen for cytotoxicity | A549 ARE-Fluc cells, CellTiter-Fluor viability, 18-24 h | actives 0.16% (n = 390,000) | Potency, µM (series often up to 46 µM), inactives show at the top dose activity change, negative = cytotoxicity, usual class: inhibitors | AID 504648, 2011; also: potency is read from the fitted curve at half-maximal effect; % is scaled to controls: 0 for no effect and ±100 for the full control effect
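Cytotoxicity counterscreen: CellTiter-Fluor fluorescence was measured in A549 ARE_Fluc cells after 18-24 h of compound exposure in a concentration series. The subsequent BugLite luminescent read reports ARE-luciferase activity.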
ClpP mod = qHTS Assay for Activators of ClpP. purified B. subtilis ClpP, FRET peptide cleavage, 20 min. Potency, µM (top dose mostly 57.5 µM), without a hit: at the highest dose activity change, negative = active. ATP-dependent Clp protease proteolytic subunit (Bacillus subtilis (strain 168)), P80244. actives 1.9% (n = 340,000); active = well fitted falling curve with a large enough effect; inconclusive = small, poorly fitted or top-dose-only effect; inactive = no such curve, though single readings can be large or run the other way; also: potency is read from the fitted curve at half-maximal effect; the source files actives as falling curves though it sought activators and does not explain the sign; nearly all actives have a fitted effect of over 65% in size
Target sequence (P80244 whole entry, looked up): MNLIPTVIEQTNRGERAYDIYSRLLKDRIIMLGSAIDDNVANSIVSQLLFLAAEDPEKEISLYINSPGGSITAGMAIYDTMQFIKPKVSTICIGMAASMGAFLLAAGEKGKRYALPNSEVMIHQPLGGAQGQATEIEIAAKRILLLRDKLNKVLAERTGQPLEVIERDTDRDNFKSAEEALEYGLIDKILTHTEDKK
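Purified B. subtilis ClpP, 10 microg/mL final in Tris/HCl pH8 with KCl, BSA, glycerol and Tween-20, cleaved an Abz/nitrotyrosine-quenched decapeptide. Fluorescence (ex 320, em 430) was read at 0 and 20 min at room temperature. Delta was normalized to 5.8 microM ADEP and DMSO/no-enzyme controls.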
Nrf2 ARE act = qHTS of Nrf2 Activators. AREc32 ARE-luciferase reporter (MCF7-derived line), luminescence, 24 h. AID 624171, 2012. actives 0.31% (n = 410,000). Potency, µM (series often up to 46.1 µM), for the others: at the highest dose activation, hits mostly activators; also: potency is read from the fitted curve at half-maximal effect; % of control where 0% means no effect; nearly all actives have a fitted effect of over 65% in size
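Luminescent ARE reporter assay in AREc32_Fluc cells: overnight plating at 37 deg C, 24 hr compound incubation, Steady-Glo added, 30 min RT before reading.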
IL2 activator = qHTS of IL-2 Activators | IL-2 activation reporter assay, cell-based qHTS; stimulated with anti-CD3/CD4/CD28 beads; in transgenic mouse T cells | activation, % (series mostly up to about 46 µM) | actives 0.065% (n = 360,000) | AID 652025, 2013; in the data active = activation above about 50%; inconclusive = mostly about 30% to 49%; also: 0% is about no effect
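Unstimulated transgenic mouse T cells preincubated 60 min with compound, then stimulated with anti-CD3/anti-CD4-coated beads plus anti-CD28 for 18 h at 37 degrees C. IL-2 response read as EGFP and DsRed fluorescence by plate cytometry.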
Starred values were filed as active, the others as inactive; u = inconclusive; x = no result shown; ! = repeats disagree; [ ] = another dose, or the depositor's remark. Unless noted, calls follow the shape of the dose curve; as a rule, active = well fitted curve in the direction sought with a large enough effect; inconclusive = small, poorly fitted or top-dose-only effect, or another doubt; inactive = no such curve, though single readings can be large; an effect the other way counts as inactive or inconclusive.

SMILES	miR-21 reporter	Nrf2 block	A549 viability	ClpP mod	Nrf2 ARE act	IL2 activator
Cc1ccc(C(=O)NCc2ccco2)cc1S(=O)(=O)Nc1cccc(Cl)c1	1%	23µM*	-12%	-4%	3%	0
CCc1cccc(C)c1NC(=O)c1cnn(-c2ccc(OC)cc2)c1C1CCN(C(=O)OC(C)(C)C)CC1	29%	23µM*	-15%	1%	-1%	x
COc1ccc(NC(=O)CCCSc2nc(-c3ccco3)cc(C(F)(F)F)n2)cc1OC	5%	21µM*	-17%	0%	0%	0
Cc1cccc(OCCSc2nc3ccccc3n2CC(=O)N2CCOCC2)c1	0%	6%	0%	-4%	0%	x
C=C1[C@@H](O)[C@@H]2O[C@]3(CC[C@H](/C=C/[C@@H](C)[C@@H]4CC(C)=CC5(O[C@H](C[C@@](C)(O)C(=O)OC)CC[C@H]5O)O4)O3)CC[C@H]2O[C@@H]1[C@@H](O)C[C@H](C)[C@H]1OC2(CCCCO2)CC[C@H]1C (stereo partly drawn)	x	0.092µM*	u	1%	-2%	0
CC12CCC(=O)N1C(C(=O)OCC(=O)Nc1cccc(Br)c1)CS2 (stereo not drawn)	2%	0%	-2%	x	2%	-2
O=C(c1ccc(S(=O)(=O)N2CCCC2)cc1)N1CCCCC1	x	8%	-14%	1%	0%	-3
COC(=O)Cn1c(CN2CCN(c3ccc(F)cc3)CC2)nc2c1c(=O)n(C)c(=O)n2C	1%	18µM*	-5%	0%	-1%	-4
Cc1ccc(C)c(CN2C(=O)c3ccccc3Sc3ccc(C(=O)NC4CCCC4)cc32)c1	-4%	x	-2%	2%	1%	x
Cc1cccc(-c2nnc3n2N=C(c2ccccc2)CS3)c1	8%	u	-3%	-2%	2%	-3
CCc1ccc(-c2cc(C(=O)N3N=C(C(F)F)CC3(O)C(F)F)c3ccccc3n2)cc1 (stereo not drawn)	-6%	21µM*	23µM*	22µM*	4%	0
CC(=O)Nc1cc2nn(-c3ccccc3)nc2cc1Cl	-66%	u	-2%	20µM*	8%	1
COc1ccc(NC(=O)C(CC(C)C)NS(=O)(=O)c2ccc3c(c2)oc(=O)n3C)cc1Cl (stereo not drawn)	-28%	0%	2%	-1%	0%	x
CCc1ccc(NC(=O)c2ccc3c(O)c(S(=O)(=O)c4ccc(Cl)cc4)c(=O)[nH]c3c2)cc1	4%	1%	0%	-11%	-1%	x
Clc1ccccc1-c1nnc2sc(-c3ccncc3)nn12	-2%	0%	2%	-1%	4%	0
CC1(C)CC(=O)C2=C(C1)NC(Nc1nc3ccccc3o1)=NC2c1cccnc1 (stereo not drawn)	x	11%	12%	u	x	x
Cc1ccc(OCCCC(=O)N2CCOCC2)cc1	-27%	55%	1%	10µM*	0%	-3
CCOc1ccc(S(=O)(=O)NCc2ccc(F)cc2)c2cccnc12	-10%	-9%	-6%	25µM*	0%	1
CCCN(CCC)CCNC(=O)CN1C(=O)COc2ccc(S(=O)(=O)N3CCC(C)CC3)cc21	-5%	17%	3%	-1%	0%	x
CC(C)(C)C(=O)Nc1ccc2oc(-c3cc(F)c(F)cc3Cl)nc2c1	-57%	u	-9%	32µM*	5%	0
CCOC(=O)C(CC)Sc1ncnc2c1c(-c1ccccc1)cn2-c1ccc(OC)cc1 (stereo not drawn)	15%	-3%[9.27 µM]	11%	22µM*	1%	x
CCCOc1cccc(NC(=O)OC2CCN(C)CC2)c1	-6%	-10%	-4%	25µM*	0%	-1
Cc1cc(C(=O)NCc2ccc(Cl)cc2)n(-c2ccccc2)n1	6%	u	4%	-4%	0%	0
O=C1c2cccc3cccc(c23)C(=O)N1CC1CCN(S(=O)(=O)c2ccc(F)cc2)CC1	-3%	-29%	-1%	13µM*	2%	0
Cc1cc(=O)oc2cc(OC(=O)c3nn(C(C)C)c(=O)c4ccccc34)ccc12	-5%	-11%	-4%	-12%	0%	-2
COc1ccccc1OCC(=O)NCCSCc1ccccc1Cl	-28%	-8%	7%	0%	0%	1
